Legend:
Experiment in all cases: log2 ratio of Biotin-Ahx-Ub-VS probe labelling (fragment/DMSO); higher = less target engagement (more negative = stronger competition), active = hit call of the paper (q ≤ 0.05, log2 ratio ≤ -1)
Conditions in all cases: compound concentration: 200 uM; treatment time: 3 h
USP42 = target: T1, USP42 (UniProt Q9H9J4)
T1 sequence (whole entry): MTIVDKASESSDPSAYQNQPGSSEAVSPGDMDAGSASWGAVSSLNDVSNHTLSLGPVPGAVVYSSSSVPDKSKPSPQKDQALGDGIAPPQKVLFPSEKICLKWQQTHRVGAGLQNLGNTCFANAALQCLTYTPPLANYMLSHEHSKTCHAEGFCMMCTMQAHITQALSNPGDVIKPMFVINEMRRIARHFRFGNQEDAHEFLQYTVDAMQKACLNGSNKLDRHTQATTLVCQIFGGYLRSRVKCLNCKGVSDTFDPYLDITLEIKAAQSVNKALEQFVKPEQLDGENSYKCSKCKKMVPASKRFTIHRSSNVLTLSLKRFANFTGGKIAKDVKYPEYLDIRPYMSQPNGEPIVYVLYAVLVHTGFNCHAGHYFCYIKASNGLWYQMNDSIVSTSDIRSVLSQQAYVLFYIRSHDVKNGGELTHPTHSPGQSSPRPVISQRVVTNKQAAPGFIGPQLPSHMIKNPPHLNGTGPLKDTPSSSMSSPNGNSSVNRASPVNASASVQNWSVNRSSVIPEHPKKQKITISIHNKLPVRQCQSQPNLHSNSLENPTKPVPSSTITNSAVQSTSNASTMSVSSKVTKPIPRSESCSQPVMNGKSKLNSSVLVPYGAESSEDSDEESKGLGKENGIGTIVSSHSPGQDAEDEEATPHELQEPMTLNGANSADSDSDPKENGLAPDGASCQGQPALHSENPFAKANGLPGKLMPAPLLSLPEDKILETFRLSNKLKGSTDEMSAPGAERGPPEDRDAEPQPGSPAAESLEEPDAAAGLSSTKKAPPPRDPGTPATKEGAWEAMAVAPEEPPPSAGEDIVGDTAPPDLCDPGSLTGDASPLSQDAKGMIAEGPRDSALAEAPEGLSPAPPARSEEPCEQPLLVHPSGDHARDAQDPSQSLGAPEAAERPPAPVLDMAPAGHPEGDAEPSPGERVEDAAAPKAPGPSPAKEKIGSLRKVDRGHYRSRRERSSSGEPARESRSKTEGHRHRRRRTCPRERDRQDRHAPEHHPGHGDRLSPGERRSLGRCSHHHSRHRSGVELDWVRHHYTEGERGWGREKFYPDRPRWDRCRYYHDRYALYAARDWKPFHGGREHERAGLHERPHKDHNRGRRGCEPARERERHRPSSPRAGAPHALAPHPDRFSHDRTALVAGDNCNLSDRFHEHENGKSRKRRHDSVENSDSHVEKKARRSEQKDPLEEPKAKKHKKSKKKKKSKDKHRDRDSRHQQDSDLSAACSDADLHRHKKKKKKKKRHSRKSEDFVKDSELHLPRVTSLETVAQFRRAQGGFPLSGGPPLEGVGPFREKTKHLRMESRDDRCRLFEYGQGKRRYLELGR
In short: (§1)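 HEK293T lysate (495 µg per sample, in Tris/CHAPS/IGEPAL buffer with protease inhibitors) was exposed in triplicate for 3 h to fragment at 200 µM or to vehicle, then to Biotin-Ahx-Ub-VS at 0.5 µM final for 1 h. Labelled DUBs were enriched on NeutrAvidin, digested with LysC and trypsin, and analysed by diaPASEF LC-MS/MS. Spectronaut label-free quantities were normalised to the global median, and values are average log2 ratios of fragment over vehicle from an unpaired t-test. Only proteins with ≥2 unique peptides were used.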

USP46 = USP46 (UniProt P62068)
In short: as §1

USP47 = target: T2, USP47 (UniProt Q96K76)
T2 sequence (whole entry): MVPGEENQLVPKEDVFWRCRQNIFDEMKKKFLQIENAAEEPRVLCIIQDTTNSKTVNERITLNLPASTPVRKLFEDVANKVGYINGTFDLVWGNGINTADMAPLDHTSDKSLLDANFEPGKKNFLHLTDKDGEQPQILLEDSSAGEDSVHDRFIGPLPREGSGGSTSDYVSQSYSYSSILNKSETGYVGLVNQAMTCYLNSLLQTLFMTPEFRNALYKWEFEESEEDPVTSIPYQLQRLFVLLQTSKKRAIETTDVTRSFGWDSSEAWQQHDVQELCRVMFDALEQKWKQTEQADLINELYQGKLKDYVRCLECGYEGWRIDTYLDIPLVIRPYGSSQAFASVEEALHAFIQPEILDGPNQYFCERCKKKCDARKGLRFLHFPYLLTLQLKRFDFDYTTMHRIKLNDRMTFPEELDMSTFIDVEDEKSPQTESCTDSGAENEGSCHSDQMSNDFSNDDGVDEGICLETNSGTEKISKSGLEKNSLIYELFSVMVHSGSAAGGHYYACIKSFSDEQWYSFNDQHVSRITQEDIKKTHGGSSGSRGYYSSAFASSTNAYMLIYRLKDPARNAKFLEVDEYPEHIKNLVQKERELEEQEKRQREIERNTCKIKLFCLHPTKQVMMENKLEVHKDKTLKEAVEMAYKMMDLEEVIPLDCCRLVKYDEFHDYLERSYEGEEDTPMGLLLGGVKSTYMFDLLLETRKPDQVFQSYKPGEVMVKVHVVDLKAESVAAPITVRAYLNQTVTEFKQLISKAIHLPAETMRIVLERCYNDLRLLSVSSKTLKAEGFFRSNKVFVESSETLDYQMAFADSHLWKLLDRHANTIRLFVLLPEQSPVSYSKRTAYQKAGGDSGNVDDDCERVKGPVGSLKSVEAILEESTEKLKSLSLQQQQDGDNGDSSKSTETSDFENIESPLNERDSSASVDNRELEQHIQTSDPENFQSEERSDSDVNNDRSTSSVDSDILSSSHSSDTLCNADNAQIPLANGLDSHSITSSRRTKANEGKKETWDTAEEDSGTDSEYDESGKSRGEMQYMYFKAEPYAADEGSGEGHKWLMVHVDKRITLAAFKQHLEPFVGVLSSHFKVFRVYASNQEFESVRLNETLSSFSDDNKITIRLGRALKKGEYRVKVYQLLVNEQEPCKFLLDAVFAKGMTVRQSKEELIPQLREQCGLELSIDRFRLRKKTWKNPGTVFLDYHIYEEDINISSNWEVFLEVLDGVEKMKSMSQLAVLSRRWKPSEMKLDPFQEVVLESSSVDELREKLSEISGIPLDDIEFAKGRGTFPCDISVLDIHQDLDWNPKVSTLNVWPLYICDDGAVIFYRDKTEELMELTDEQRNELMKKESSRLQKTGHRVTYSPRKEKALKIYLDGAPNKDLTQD
In short: as §1

USP48 = target: T3, USP48 (UniProt Q86UV5)
T3 sequence (whole entry): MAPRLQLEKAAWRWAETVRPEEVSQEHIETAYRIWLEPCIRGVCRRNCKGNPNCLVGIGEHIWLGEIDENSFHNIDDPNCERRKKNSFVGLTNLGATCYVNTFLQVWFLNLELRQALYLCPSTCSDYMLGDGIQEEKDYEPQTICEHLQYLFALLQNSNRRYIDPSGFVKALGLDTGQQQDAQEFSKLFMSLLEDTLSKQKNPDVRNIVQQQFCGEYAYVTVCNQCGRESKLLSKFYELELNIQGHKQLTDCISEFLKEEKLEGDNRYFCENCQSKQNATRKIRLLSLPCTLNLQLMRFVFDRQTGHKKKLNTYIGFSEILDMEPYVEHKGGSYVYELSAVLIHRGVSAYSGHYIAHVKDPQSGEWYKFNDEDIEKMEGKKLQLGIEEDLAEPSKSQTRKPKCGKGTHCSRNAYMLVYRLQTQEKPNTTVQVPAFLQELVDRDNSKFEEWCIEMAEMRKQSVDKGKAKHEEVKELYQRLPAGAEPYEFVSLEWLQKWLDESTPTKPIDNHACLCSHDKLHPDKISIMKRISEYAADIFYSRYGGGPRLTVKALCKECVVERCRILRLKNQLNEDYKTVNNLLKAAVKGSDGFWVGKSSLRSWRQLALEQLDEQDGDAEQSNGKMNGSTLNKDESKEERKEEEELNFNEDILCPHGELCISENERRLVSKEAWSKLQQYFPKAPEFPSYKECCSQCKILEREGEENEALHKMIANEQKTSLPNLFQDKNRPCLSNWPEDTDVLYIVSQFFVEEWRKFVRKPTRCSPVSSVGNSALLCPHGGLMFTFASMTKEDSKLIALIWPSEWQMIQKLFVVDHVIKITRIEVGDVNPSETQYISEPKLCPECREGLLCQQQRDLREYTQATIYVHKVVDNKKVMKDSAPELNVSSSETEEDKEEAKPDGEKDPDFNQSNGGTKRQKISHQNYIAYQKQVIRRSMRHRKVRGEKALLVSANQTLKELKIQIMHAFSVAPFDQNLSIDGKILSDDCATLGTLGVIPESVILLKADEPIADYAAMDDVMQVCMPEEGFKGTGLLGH
In short: as §1

USP5 = target: T4, USP5 (UniProt P45974)
T4 sequence (whole entry): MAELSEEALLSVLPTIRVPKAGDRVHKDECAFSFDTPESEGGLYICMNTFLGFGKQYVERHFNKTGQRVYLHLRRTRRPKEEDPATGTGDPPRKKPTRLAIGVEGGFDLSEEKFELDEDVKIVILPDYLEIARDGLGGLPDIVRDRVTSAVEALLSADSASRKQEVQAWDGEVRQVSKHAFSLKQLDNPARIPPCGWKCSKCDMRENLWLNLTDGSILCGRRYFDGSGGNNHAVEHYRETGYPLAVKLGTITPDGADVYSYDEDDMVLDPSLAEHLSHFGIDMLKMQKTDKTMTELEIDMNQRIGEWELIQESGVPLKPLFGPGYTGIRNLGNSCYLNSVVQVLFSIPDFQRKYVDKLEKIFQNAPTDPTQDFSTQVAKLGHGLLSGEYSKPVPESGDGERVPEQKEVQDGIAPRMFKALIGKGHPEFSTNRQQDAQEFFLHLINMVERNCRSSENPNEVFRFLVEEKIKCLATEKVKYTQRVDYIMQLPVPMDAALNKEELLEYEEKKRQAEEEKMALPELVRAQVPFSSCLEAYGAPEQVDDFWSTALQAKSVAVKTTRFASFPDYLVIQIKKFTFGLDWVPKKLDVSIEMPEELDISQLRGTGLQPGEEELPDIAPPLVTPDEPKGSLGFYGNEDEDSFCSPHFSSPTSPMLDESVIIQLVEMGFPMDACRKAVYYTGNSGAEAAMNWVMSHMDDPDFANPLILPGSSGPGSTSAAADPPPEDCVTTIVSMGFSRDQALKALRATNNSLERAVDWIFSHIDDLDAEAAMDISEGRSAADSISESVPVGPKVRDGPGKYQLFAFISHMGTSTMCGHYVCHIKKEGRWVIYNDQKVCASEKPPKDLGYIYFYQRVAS
In short: as §1

USP54 = USP54 (UniProt Q70EL1)
In short: as §1

USP7 = USP7 (UniProt Q93009)
In short: as §1

USP8 = target: T5, USP8 (UniProt P40818)
T5 sequence (whole entry): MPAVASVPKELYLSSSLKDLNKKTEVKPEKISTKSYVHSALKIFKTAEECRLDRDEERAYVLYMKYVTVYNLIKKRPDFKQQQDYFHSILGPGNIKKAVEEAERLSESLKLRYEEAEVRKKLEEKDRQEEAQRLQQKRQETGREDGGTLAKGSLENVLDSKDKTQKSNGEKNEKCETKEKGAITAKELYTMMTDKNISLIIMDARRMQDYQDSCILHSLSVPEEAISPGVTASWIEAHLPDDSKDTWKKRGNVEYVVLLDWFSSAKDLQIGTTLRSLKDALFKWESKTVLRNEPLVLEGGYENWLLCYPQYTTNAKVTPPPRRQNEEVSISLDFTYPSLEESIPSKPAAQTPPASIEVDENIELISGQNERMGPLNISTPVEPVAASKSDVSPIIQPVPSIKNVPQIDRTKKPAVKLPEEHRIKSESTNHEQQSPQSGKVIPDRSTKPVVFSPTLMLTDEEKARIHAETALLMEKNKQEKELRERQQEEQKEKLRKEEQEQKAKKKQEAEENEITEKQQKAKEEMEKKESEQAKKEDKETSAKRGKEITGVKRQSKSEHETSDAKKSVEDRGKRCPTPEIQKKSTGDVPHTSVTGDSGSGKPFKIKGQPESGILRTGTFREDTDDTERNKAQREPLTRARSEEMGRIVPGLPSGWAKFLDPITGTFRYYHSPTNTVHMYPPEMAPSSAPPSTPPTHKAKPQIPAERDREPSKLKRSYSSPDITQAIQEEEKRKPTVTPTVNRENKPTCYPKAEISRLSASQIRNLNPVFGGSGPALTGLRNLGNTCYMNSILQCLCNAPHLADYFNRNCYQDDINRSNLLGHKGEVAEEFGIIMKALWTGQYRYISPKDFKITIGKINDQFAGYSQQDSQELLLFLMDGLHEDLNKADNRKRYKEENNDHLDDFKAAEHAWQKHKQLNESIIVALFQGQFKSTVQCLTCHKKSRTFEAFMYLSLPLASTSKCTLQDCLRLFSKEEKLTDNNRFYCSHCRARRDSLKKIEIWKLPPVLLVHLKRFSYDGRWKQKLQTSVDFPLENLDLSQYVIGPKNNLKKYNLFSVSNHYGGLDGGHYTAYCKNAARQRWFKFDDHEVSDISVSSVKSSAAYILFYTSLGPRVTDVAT
In short: as §1

USP9X = USP9X (UniProt Q93008)
In short: as §1

UniProt O00487 = target: UniProt O00487
In short: as §1

Measured: log2 ratio of Biotin-Ahx-Ub-VS probe labelling

Sequence of USP46 (P62068 whole entry): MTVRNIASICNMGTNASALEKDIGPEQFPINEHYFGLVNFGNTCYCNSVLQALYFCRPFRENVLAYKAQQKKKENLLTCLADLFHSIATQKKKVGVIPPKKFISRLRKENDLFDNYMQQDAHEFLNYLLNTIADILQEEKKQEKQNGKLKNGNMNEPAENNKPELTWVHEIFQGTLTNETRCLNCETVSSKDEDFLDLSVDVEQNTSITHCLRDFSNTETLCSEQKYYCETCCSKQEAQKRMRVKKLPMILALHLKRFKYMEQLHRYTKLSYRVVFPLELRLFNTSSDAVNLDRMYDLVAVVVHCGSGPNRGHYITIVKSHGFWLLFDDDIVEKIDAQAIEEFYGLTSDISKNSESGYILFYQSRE
Sequence of USP54 (Q70EL1 whole entry): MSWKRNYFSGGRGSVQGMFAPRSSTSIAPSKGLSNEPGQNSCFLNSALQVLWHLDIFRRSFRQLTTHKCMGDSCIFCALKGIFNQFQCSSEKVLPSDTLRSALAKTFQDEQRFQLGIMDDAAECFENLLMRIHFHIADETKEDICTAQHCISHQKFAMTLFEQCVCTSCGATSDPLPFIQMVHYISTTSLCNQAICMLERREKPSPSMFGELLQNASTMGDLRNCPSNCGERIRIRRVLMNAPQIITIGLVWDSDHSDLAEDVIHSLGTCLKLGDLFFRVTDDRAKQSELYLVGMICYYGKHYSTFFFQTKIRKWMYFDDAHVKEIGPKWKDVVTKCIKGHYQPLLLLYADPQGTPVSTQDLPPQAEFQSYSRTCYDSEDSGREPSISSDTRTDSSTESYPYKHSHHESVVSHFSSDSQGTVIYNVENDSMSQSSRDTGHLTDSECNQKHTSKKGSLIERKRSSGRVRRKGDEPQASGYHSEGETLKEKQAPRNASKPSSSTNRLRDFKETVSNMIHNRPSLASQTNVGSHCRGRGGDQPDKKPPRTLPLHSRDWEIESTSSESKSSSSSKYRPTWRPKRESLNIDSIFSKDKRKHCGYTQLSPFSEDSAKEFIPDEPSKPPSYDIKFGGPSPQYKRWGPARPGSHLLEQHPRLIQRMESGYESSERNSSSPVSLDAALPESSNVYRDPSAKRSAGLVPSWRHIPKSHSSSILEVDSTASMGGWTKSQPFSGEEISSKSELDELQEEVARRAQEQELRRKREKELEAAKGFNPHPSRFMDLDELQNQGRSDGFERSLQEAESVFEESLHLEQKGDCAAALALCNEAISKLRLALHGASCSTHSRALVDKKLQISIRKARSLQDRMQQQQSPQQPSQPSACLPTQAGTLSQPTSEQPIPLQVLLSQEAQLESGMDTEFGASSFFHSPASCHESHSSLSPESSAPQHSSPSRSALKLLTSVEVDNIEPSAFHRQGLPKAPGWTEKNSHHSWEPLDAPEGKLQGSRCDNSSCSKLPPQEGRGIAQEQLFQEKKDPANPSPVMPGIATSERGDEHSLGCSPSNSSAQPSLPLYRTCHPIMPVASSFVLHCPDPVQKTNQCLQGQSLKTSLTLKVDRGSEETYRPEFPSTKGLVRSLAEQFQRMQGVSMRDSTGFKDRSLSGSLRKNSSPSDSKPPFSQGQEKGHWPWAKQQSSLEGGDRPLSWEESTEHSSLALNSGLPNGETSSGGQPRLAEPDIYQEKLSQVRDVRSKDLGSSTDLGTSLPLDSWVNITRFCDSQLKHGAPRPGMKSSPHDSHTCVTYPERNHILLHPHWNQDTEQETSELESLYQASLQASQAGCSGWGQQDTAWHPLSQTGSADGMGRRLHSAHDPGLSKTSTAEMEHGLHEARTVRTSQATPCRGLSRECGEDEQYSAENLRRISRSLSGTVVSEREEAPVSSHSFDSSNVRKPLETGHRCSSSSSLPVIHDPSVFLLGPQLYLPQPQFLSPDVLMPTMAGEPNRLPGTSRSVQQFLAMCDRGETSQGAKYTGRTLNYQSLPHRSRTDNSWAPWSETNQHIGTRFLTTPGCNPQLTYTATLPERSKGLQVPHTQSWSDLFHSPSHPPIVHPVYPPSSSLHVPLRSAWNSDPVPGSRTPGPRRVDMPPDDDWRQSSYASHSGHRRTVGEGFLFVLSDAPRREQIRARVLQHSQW
Sequence of UniProt O00487 (O00487 whole entry): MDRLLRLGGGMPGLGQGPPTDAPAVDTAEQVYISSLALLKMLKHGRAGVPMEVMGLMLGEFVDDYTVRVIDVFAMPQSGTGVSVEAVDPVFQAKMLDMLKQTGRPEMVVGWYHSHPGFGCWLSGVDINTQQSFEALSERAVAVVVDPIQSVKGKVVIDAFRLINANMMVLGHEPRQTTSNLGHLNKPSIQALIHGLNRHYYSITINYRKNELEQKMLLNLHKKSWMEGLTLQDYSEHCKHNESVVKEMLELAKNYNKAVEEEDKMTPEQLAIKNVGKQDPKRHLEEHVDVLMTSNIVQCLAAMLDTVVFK
Sequence of USP9X (Q93008 whole entry): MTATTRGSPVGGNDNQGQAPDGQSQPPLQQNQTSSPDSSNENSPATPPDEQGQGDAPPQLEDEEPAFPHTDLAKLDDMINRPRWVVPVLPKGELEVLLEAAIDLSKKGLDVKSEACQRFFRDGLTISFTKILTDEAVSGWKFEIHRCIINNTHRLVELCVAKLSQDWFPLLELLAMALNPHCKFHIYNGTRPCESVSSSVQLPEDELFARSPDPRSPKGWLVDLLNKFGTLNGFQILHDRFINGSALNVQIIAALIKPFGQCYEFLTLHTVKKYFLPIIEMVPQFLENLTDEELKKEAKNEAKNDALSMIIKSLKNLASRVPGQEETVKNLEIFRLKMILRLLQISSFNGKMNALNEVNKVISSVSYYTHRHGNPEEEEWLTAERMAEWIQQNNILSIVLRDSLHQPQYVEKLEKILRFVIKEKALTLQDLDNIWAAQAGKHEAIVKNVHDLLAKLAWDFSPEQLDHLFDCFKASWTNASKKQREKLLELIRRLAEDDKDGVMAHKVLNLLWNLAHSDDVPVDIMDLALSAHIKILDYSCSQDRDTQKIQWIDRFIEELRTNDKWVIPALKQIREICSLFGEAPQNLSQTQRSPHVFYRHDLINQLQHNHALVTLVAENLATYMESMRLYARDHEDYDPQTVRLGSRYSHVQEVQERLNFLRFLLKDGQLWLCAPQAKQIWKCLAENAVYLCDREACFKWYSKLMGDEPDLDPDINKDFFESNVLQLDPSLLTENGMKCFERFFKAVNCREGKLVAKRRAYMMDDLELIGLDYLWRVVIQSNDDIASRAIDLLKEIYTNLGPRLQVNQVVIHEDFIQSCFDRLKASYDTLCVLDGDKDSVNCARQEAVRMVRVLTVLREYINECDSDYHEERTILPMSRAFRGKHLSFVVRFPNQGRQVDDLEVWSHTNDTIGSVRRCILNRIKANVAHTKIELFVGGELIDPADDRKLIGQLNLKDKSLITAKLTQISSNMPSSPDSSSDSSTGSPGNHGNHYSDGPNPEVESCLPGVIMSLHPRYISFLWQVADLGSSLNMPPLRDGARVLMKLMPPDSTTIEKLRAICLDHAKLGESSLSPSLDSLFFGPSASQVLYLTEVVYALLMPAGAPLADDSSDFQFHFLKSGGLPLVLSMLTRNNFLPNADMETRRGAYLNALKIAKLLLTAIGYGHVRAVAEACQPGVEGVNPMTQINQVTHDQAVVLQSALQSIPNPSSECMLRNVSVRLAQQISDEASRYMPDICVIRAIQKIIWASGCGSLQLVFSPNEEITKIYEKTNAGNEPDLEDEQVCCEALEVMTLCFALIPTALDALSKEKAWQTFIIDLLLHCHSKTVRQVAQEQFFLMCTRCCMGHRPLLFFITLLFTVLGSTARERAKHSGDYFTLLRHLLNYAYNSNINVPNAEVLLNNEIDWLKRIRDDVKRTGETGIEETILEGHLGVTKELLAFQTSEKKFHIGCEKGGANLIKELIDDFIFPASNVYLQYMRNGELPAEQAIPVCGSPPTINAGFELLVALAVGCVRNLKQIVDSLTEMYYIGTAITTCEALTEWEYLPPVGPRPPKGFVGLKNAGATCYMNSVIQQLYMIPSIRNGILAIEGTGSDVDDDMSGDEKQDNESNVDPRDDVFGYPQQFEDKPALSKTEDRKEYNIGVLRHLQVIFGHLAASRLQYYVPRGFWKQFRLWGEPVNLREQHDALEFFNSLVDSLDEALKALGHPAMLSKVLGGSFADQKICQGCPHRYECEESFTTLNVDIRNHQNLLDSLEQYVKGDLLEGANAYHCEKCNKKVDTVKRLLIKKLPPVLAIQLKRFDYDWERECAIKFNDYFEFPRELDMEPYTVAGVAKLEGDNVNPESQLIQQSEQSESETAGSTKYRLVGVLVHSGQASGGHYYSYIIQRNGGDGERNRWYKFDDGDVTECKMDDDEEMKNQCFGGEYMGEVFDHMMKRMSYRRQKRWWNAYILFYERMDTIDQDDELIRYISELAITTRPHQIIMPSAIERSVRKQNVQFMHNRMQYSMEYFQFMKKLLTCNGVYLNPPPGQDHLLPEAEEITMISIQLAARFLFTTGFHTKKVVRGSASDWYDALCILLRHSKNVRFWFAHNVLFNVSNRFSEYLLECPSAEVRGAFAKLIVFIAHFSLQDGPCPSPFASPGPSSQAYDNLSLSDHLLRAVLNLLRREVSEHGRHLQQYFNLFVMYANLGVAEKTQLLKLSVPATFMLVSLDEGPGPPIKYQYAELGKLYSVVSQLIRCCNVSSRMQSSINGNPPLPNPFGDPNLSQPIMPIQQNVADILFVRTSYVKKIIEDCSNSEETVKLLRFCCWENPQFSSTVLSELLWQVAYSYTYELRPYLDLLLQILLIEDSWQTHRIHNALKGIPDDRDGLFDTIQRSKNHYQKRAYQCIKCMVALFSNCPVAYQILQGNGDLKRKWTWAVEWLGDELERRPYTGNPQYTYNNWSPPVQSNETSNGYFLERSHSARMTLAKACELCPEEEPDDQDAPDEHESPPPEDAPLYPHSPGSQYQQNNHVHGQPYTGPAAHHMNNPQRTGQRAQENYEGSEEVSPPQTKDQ

O=C(CCl)N1CCC(c2ccn[nH]2)C1 (stereo not given)
inactive: USP42 -0.237 | USP46 -0.0632 | USP47 -0.0366 | USP48 -0.675 | USP5 -0.0093 | USP54 -0.0323 | USP7 -0.384 | USP8 -0.487 | USP9X -0.391 | UniProt O00487 0.0518

Cc1nc(CN2CCCN(C(=O)CCl)CC2)no1.Cl
inactive: USP42 0.102 | USP46 0.0734 | USP47 -0.095 | USP48 0.261 | USP5 -0.016 | USP54 -0.482 | USP7 -0.0348 | USP8 0.237 | USP9X 0.101 | UniProt O00487 0.118

Cc1nc(CC2CCN(C(=O)CCl)CC2)no1
inactive: USP42 0.631 | USP46 -0.332 | USP47 -0.726 | USP48 -0.576 | USP5 -0.492 | USP54 0.803 | USP7 -0.904 | USP8 -0.755 | USP9X -0.815 | UniProt O00487 -0.084

C[C@@H](NC(=O)CCl)c1cccc(C#N)c1
inactive: USP42 0.213 | USP46 0.013 | USP47 -0.609 | USP48 -0.209 | USP5 0.067 | USP54 0.0518 | USP7 -0.0563 | USP8 -0.19 | USP9X -0.116 | UniProt O00487 0.0457
